In all, about 16,000 sequences were measured (“e-score”: median about -0.044, highest 2% from about 0.38 on). The sample as a whole holds a higher share of the highest values than the screen did.

The target of the experiment is T1, GST-NbGlk1(82-244) (Nicotiana benthamiana).
T1 chain: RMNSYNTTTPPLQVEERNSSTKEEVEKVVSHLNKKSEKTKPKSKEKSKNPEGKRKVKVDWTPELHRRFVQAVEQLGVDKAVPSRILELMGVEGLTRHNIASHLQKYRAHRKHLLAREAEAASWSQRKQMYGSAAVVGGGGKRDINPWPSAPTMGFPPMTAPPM
Briefly: protein-binding microarray; NbGlk1 is a Golden2-like transcription factor of Nicotiana benthamiana; high values mean tight binding. Conditions: protein: recombinant; tags: GST (pTH6838); dsDNA, one strand shown.
Consider ACGAATCA, for which the binding signal amounted to 0.247 ± 0.0177 E-score.
Under CAAAGATA stands 0.225 ± 0.0785 E-score; under AGGGAAAT, 0.334 ± 0.0487 E-score.
Under ATTATCCC stands 0.261 ± 0.0646 E-score.
ATATTAAG: the binding signal worked out at 0.251 ± 0.0913 E-score.
As for AAGATTGT, the figure is 0.297 ± 0.0412 E-score.
As for AATCAGAT, the figure is 0.341 ± 0.0502 E-score; as for AAAAGAAT, 0.267 ± 0.0274 E-score.
Consider ACAAGAAT, for which the binding signal came out at 0.273 ± 0.0228 E-score.
Regarding ATTCCTAA, the binding signal amounted to 0.236 ± 0.0111 E-score.
Turning to AAAATCCG, the binding signal came out at 0.446 ± 0.00893 E-score.
As for AAATCAGC, the figure is 0.363 ± 0.0041 E-score; as for CAGATACC, 0.318 ± 0.0659 E-score; as for ACGCGGAT, 0.235 ± 0.023 E-score.
As for AGATTCCA, the figure is 0.433 ± 0.0111 E-score.
Consider AGTAAAAT, for which the binding signal worked out at 0.292 ± 0.0131 E-score.
Consider ATTCCTTA, for which the binding signal came to 0.228 ± 0.0221 E-score.
For the sequence ATTTCAAA, the binding signal was found to be 0.231 ± 0.179 E-score.
Under AAGATCTA stands 0.356 ± 0.00732 E-score.
As for AATATCGA, the figure is 0.326 ± 0.0506 E-score; as for AGATATAC, 0.241 ± 0.00443 E-score.
Consider ATTTGCTC, for which the binding signal turned out to be 0.253 ± 0.0795 E-score.
On to AGATCTTG, for which the binding signal is 0.373 ± 0.0461 E-score.
Under AAATTTGC stands 0.224 ± 0.0355 E-score.
As for CACTGATA, the figure is 0.208 ± 0.181 E-score.
Regarding AATCCGAG, the binding signal came to 0.384 ± 0.0199 E-score.
As for AACAAGAT, the figure is 0.228 ± 0.0325 E-score; as for ATTTGTAC, 0.228 ± 0.0254 E-score; as for CACACAGA, 0.201 ± 0.0131 E-score.
Under ATCTTGAA stands 0.286 ± 0.0202 E-score; under AAATATGC, 0.234 ± 0.0807 E-score; under CAAATTCG, 0.213 ± 0.1 E-score.
As for ATATCGTC, the figure is 0.328 ± 0.0135 E-score; as for AATCCTGT, 0.371 ± 0.0247 E-score; as for ATTCCATG, 0.229 ± 0.0434 E-score.
Take ATCGCGGC: the binding signal was found to be 0.208 ± 0.0886 E-score.
Under ACGATTTG stands 0.264 ± 0.0306 E-score; under AGAATTAC, 0.23 ± 0.0195 E-score; under AATAAGAT, 0.3 ± 0.0136 E-score.
As for AGAATCTC, the figure is 0.469 ± 0.0125 E-score.
As for ATGATATC, the figure is 0.4224 ± 0.000678 E-score; as for CACGGATA, 0.231 ± 0.0138 E-score; as for ATTGCGAG, 0.24 ± 0.0521 E-score.
For AGAGAATA, the binding signal is 0.243 ± 0.0561 E-score.
On to ATTTTCGG, for which the binding signal came to 0.237 ± 0.0617 E-score.
As for ACCAATAT, the figure is 0.204 ± 0.0315 E-score.
As for AAGTAAAA, the figure is 0.21 ± 0.144 E-score; as for ATTCCGCA, 0.238 ± 0.0649 E-score.
As for ATATCCAG, the figure is 0.3945 ± 0.00384 E-score; as for ATTTCACC, 0.214 ± 0.151 E-score.
As to ATATGCAT, the binding signal came out at 0.219 ± 0.0814 E-score.
As for ATTTCTTG, the binding signal turned out to be 0.258 ± 0.105 E-score.
For AGCGCGAT, the binding signal is 0.325 ± 0.0563 E-score.
Under ATATTCGA stands 0.293 ± 0.0238 E-score; under ACGCGATA, 0.252 ± 0.00347 E-score.
As for ATATCCAC, the figure is 0.393 E-score; as for ATTTGCCA, 0.358 ± 0.051 E-score.
In the case of CAGATCTG, the binding signal was 0.38 ± 0.0481 E-score.
Turning to AAGATTTG, the binding signal is 0.3926 ± 0.000402 E-score.
Under ATATCCGG stands 0.436 ± 0.0135 E-score; under AGATATGC, 0.415 ± 0.012 E-score; under AATTTTCA, 0.228 ± 0.0322 E-score.
As for ACTGAATA, the figure is 0.204 ± 0.00699 E-score.
As for ATACAAAA, the binding signal is 0.251 ± 0.0113 E-score.
Turning to ATCAAATC, the binding signal was determined as 0.36 ± 0.00877 E-score.
Under AATTCTCA stands 0.243 ± 0.0881 E-score; under AAGAATCG, 0.374 ± 0.0323 E-score; under ATCTTCAC, 0.352 ± 0.00871 E-score.
With ATCACGAT, the binding signal stood at 0.29 ± 0.0315 E-score.
As to AAGATATG, the binding signal is 0.352 ± 0.0302 E-score.
ATTCCCTG: the binding signal came out at 0.323 ± 0.0549 E-score.
Regarding ATCTACAC, the binding signal is 0.34 ± 0.0325 E-score.
As for ATCCTCCG, the binding signal is 0.257 ± 0.0282 E-score.
As for AATATCCA, the figure is 0.396 ± 0.0292 E-score; as for AATCAGGC, 0.2903 ± 0.0023 E-score.
As for AAGATTCG, the figure is 0.41 ± 0.0145 E-score; as for AAAATCAA, 0.334 ± 0.0377 E-score.
Under AAAATATC stands 0.406 ± 0.00752 E-score; under AAATCTCC, 0.439 ± 0.00952 E-score; under ATATTTGC, 0.338 ± 0.0673 E-score.
As to AGATTGCA, the binding signal is 0.4641 ± 0.00231 E-score.
Regarding AGGAGATC, the binding signal stood at 0.382 ± 0.00924 E-score.
Take ATTCGCTC: the binding signal amounted to 0.231 ± 0.0553 E-score.
Under ACCGATAT stands 0.364 ± 0.00959 E-score; under ATAGGAAT, 0.275 ± 0.0501 E-score; under AAGATACG, 0.319 ± 0.0229 E-score.
As for AGAAATAT, the figure is 0.3621 ± 0.00196 E-score.
Take CAATCCTG: the binding signal was 0.3281 ± 0.00274 E-score.
Regarding ATCCCAAT, the binding signal came out at 0.201 ± 0.0789 E-score.
Under AGAGATAC stands 0.222 ± 0.0223 E-score; under AAAGATAT, 0.342 ± 0.0309 E-score.
With AAAATAAA, the binding signal stood at 0.218 ± 0.15 E-score.
Regarding ATCATAGA, the binding signal turned out to be 0.214 ± 0.00111 E-score.
Under AATCTGTG stands 0.411 ± 0.0099 E-score.
As for AAATCTCT, the figure is 0.392 ± 0.0226 E-score; as for ACCGTATC, 0.274 ± 0.0523 E-score; as for AATATACG, 0.253 ± 0.0484 E-score.
Under AAATTCTA stands 0.245 ± 0.0867 E-score.
Turning to AAATTGCG, the binding signal amounted to 0.262 ± 0.0556 E-score.
With AATCTGCG, the binding signal worked out at 0.444 ± 0.00526 E-score.
As for ATTACAAA, the figure is 0.302 ± 0.0597 E-score; as for ATACTGTA, 0.274 ± 0.0926 E-score.
Under AATCAGCA stands 0.322 ± 0.0337 E-score.
Under ATTTAAGA stands 0.236 ± 0.0208 E-score; under AATACGAT, 0.294 ± 0.0273 E-score.
Take ATTCTCTG: the binding signal was found to be 0.358 ± 0.0226 E-score.
Under AATTTCGT stands 0.284 ± 0.0162 E-score; under AATCGATG, 0.268 ± 0.0785 E-score.
Under AATCTGGG stands 0.428 ± 0.0442 E-score.
As for AATCTAGA, the binding signal is 0.452 ± 0.018 E-score.

The values are drawn from article PMC5836133, “The intracellular immune receptor Rx1 regulates the DNA-binding activity of a Golden2-like transcription factor”.
